From PubChem BioAssay
An excerpt weighted towards active compounds, which were near 1.2% of everything screened.
HDAC3 inhib: inhibitors of human histone deacetylase 3; recombinant HDAC3, fluorogenic peptide/trypsin coupled, fluorescence; inhibition, % at 8.3 µM; 0.15% of 320,000 active; AID 2718; in the data active = inhibition above about 26%, passing the limit was not always enough
Target sequence (O15379 whole entry, looked up): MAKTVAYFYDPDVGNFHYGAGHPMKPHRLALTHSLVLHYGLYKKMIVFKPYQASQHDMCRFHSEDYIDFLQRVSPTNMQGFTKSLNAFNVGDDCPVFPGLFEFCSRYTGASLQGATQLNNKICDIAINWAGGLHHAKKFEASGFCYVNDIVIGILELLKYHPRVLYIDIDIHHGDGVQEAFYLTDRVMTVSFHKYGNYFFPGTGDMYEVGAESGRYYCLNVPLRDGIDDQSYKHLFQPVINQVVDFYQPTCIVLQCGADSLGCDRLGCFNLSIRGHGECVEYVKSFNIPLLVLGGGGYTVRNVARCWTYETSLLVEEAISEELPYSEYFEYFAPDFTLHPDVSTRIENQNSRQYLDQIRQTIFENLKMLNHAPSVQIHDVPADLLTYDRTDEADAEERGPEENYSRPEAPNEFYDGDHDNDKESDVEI
HIF activator: HIF pathway transcriptional activation; AID 1910; activation, % at 7.5 µM (by protocol); U2OS HRE-luciferase reporter, luminescence; normalized: DMSO 0%, desferrioxamine 100%; 0.32% of 300,000 active;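 active = mean activation of at least 10% of the iron chelator positive control signal, with at least half of replicates also reaching 10%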
CR mimetic SO: lowers age-related superoxide in aged yeast cells; S. cerevisiae aged cells, superoxide DHE fluorescence; active compounds read low; superoxide response (% of plate mean), % at 10 µM; 0.18% of 330,000 active; AID 2690;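 active = superoxide response under a set limit, about three screen SD below normal, cut at about 65% in these data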;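 note: yeast aged for seven days with compound at 30 °C before DHE staining; 100% = average MFI of all compound-treated wells on the plate with controls excluded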
LANA-H2A inh: blocks KSHV LANA binding to histone H2A/H2B; inhibition, % (concentration not given with the values); 0.6% of 320,000 active; Q9QR71; cell-free LANA-H2A/H2B peptide, fluorescence polarization; in the data active = inhibition mostly above about 10%, no sharp cut-off; inactive = mostly below about 6.7%
Active calls of the source: *; ? = inconclusive; . = no result shown; + = active, no number.

SMILES	HDAC3 inhib	HIF activator	CR mimetic SO	LANA-H2A inh
CNc1ccccc1NC(=O)C1CCCN1C(=O)OCc1ccccc1 (stereo unspecified)	0	0	121	3
O=C(CNC(=O)C(c1ccccc1)c1ccccc1)N/N=C/c1ccc(O)cc1O	16	11*	92	2
CCNc1nc(NCC)nc(N/N=C/c2ccc(O)c(O)c2)n1	11	0	90	3
CC(NC(=O)CN1C(=O)NC2(CCCCCC2)C1=O)c1ccccc1 (stereo unspecified)	-6	.	91	78*
Oc1ccc(/C=N/Nc2ccc(C(F)(F)F)cn2)c(O)c1	?	15*	103	-2
CC(C)NC(=O)c1ccc(NC(=O)CC2SC(N3CCCC3)=NC2=O)cc1 (stereo unspecified)	-6	.	80	+
Oc1[nH]c2ccc(Br)cc2c1N=NC(=S)N1CCOCC1	.	161*	103	3
Cn1c(=O)c(C(=O)NCCc2ccc(Cl)cc2)c(O)c2ccccc21	6	2	80	-5
CC(C)(C)OC(=O)NC1CC2CCCC(C1)N2Cc1ccccc1 (stereo unspecified)	.	2	.	.
COCc1ccc(C(=O)N2CCCC(Nc3ccc(F)c(F)c3)C2)s1 (stereo unspecified)	0	0	97	95*
Clc1ccc(SCCCCN2CCNCC2)cc1	5	0	96	1
Cc1ccc(S(=O)(=O)N(CC2CO2)c2cc(Cl)ccc2Cl)cc1 (stereo unspecified)	2	0	92	-4
Cc1ccc(Nc2c(-c3ccco3)nc3nc(C)cc(C)n23)cc1	5	0	113	21*
Cc1ccc(CCN2CC(C(=O)NC3CCCCC3)CC2=O)cc1 (stereo unspecified)	1	0	106	22*
CC(C)(CNc1ccc(S(=O)(=O)C(F)(F)F)cc1[N+](=O)[O-])N1CCOCC1	-7	0	104	27*
CCCCN(C(=O)C1CC(=O)N(c2ccc3c(c2)OCCO3)C1)c1c(N)n(CCC)c(=O)[nH]c1=O (stereo unspecified)	3	.	100	2
Cc1ccc(S(=O)(=O)n2c([N+](=O)[O-])cnc2C)cc1C	-1	0	84	12*
COCCN1C=C2C(=O)C(C)(OC(=O)CCc3ccccc3)C(=O)C=C2C=C1c1ccc(C#N)cc1 (stereo unspecified)	-11	-1	103	101*
COc1cccc(CN2CCC(N(CCc3ccccc3)Cc3ccccc3)CC2)c1OC	9	582*	90	3
S=C(Nc1ccc(Cl)cc1)c1sc(N2CCCCC2)nc1N1CCOCC1	2	0	98	0
CCC(=O)NCCn1ccc2ccccc21	4	0	93	5
CCN(c1ccccc1)S(=O)(=O)c1ccc(C(=O)Nc2nnc(COC)o2)cc1	-5	0	93	-1
CC(=O)c1c(C)[nH]c(C(=O)Nc2cccc3ccccc23)c1C	-6	-34	108	3
CSc1nc(C)cc(C)c1C#N	-1	103*	83	-5
CCCCCc1n[nH]c2c1CCCC2	-4	0	100	0
SMILES	HDAC3 inhib	HIF activator	CR mimetic SO	LANA-H2A inh
NC(=O)CN1CCN(Cc2ccc3c(c2)OCO3)CC1	-2	-1	102	4
O=C(Nc1ccc(Cl)c(Cl)c1)c1ccccc1	1	.	96	-3
Oc1cccc(/C=N/c2c(-c3ccco3)nc3ccccn23)c1	.	18*	103	2
Cc1cccc2cc(CNC3CCCC3)c(Cl)nc12	3	-1	98	1
CCCOc1ccc(OCCSc2nnc(N)s2)cc1	-4	2	94	0
Cc1cc(NC(=O)C2CCN(S(=O)(=O)Cc3ccccc3)CC2)ccc1-n1cnnn1	-2	-4	115	43*
COc1ccccc1NC(=O)C(=O)N/N=C(\C)CC(=O)Nc1ccccn1	-4	0	100	24*
COc1ccc(CNC(=O)CN2C(=O)c3ccc([N+](=O)[O-])cc3C2=O)cc1	3	0	104	23*
C=CCNc1nc(Nc2ccccc2F)nc(OCC)n1	-7	1	97	16*
CC(Nc1ccc2ccccc2c1)C(=O)N/N=C/c1ccncc1 (stereo unspecified)	0	.	92	3
Cc1cc(NC(=O)COC(=O)[C@@H](NS(=O)(=O)c2ccc(Br)cc2)C(C)C)no1	2	0	94	1
COc1ccccc1C(=O)CC(=O)c1ccccc1	3	-8	102	17*
CCOc1ccc(-n2c(=O)c3sccc3n(CC(=O)Nc3cccc(OC)c3)c2=O)cc1	.	0	97	-3
CC(=O)c1cccc(NC(=O)CN(C)S(=O)(=O)c2cccc3nsnc23)c1	6	14*	101	-4
Cc1cccc2sc(NNC(=O)c3ccc(S(=O)(=O)N4CCCC(C)C4)cc3)nc12 (stereo unspecified)	0	0	139	0
COc1cc2c(cc1OC)C(SC)=NC1(CCCC1)C2	-4	0	97	1
CCCCCCCCCS(=O)(=O)N/N=C/c1cccc([N+](=O)[O-])c1	-2	71*	115	-7
OCC1(CCCc2ccccc2)CCN(Cc2cnc(N3CCOCC3)s2)CC1	-3	0	92	-2
C[C@H](CO)N1C[C@H](C)[C@@H](CN(C)S(=O)(=O)c2ccccc2)Oc2ccc(NC(=O)CCC(F)(F)F)cc2C1=O	2	.	87	28*
O=C(NC(=S)Nc1ccc2c(c1)OCCO2)c1ccccc1F	1	2	115	13*
O=C(CN1CCN(Cc2ccccc2)CC1)N/N=C\C=C/c1ccco1	10	0	117	12*
O=C(c1cc2nc(-c3ccco3)cc(C(F)(F)F)n2n1)N1CCN(Cc2ccccc2)CC1	-3	0	85	6
O=C1CCCC(O)=C1C(C#Cc1ccccc1)C1=C(O)CCCC1=O	6	0	102	8
Cc1ccc(NC(=O)CN2C(=O)NC(Cc3ccccc3)C2=O)cc1Cl (stereo unspecified)	18	.	96	-2
CCOC(=O)c1cc(C(C)(C)C)nc(SC)c1C#N	8	0	99	30*
SMILES	HDAC3 inhib	HIF activator	CR mimetic SO	LANA-H2A inh
O=C(C1CCCN(Cc2ccccc2Cl)C1)N1CCCCC1 (stereo unspecified)	-5	1	96	4
Cc1onc(-c2ccccc2Cl)c1C(N)=O	2	0	103	2
COc1cccc(N=Cc2nc(-c3ccccc3)oc2OC(C)=O)c1	59*	0	78	3
COc1ccc(NC(=O)COc2ccc(N(C)S(=O)(=O)c3ccc(Cl)cc3)cc2)cc1	-3	.	126	-3
COCC(=O)N[C@@H]1c2cc(OC)c(OC)cc2C[C@H]1OCc1ccccc1	.	.	91	.
O=C(NCc1ccccn1)c1ccc(OC2CCN(Cc3ccccc3)CC2)cc1	5	0	99	-2
CC(=O)NC(c1cccc([N+](=O)[O-])c1)c1ccc2cccnc2c1O (stereo unspecified)	-3	231*	96	2
